# Experimental data reported in PubChem BioAssay (EPA / NIEHS).
# Where “and” joins values, the source holds several entries; their conditions need not be identical. Equal values may be shown once. The source holds several records for some structures; these can differ, active in one and inactive in another. Calls of active or inactive are those of the source. How the source made its calls: active means hit-call score of the fitted dose curve at least 0.9, where 1 is the maximum; inactive means score below 0.9.
# Target: Cellular tumor antigen p53 (Homo sapiens) (UniProt P04637)
# Experiment: ATG_p53_CIS: Attagene CIS-FACTORIAL HepG2 Assay for human p53 Transcription Factor (AID 2282994)
# Details: HepG2 p53 cis-element reporter, Attagene mRNA; actives raise or lower the signal
# Description: ATG_CIS is a cell-based, multiplexed-readout assay that uses HepG2, a human liver cell line, with measurements taken at 24 hours after chemical dosing in a 24-well plate.ATG_p53_CIS is one of 52 assay component(s) measured or calculated from the ATG_CIS assay. It is designed to make measurements of mRNA induction, a form of inducible reporter, as detected with fluorescence intensity signals by Reverse transcription polymerase chain reaction (RT-PCR) and Capillary electrophoresis technology.Data from the assay component ATG_p53_CIS was analyzed into 1 assay endpoint. This assay endpoint, ATG_p53_CIS, was analyzed with bidirectional fitting relative to DMSO as the negative control and baseline of activity. Using a type of inducible reporter, measures of mRNA for gain or loss-of-signal activity can be used to understand the reporter gene at the transcription factor-level as they relate to the gene TP53. Furthermore, this assay endpoint can be referred to as a primary readout, because this assay has produced multiple assay endpoints where this one serves a reporter gene function. To generalize the intended target to other relatable targets, this assay endpoint is annotated to the dna binding intended target family, where the subfamily is tumor suppressor.
# Human liver HepG2 cells are transiently transfected with multiple reporter transcription units (MRTUs) in 6-well plates using FuGene 6 reagent (Roche; 3 ml FuGene/1 mg DNA). The MRTU constructs are regulated by a cis-regulating element (promoter). […] A major difference between the CIS and TRANS system is that in CIS activities of endogenous TFs are measured, whereas the TRANS assay evaluates changes in activities of exogenous, chimeric NR-Gal4 proteins. […] At the end of 24 hour incubation, total RNA was isolated using TriZol reagent (Invitrogen). The isolated RNA is then reverse-transcribed using oligo(dT) primer and Mo-MLV reverse transcriptase (Invitrogen) with DNAse I (Ambion) treatment for 30 min. The one-tenth of the produced cDNA was amplified by PCR using Taq DNA polymerase (Invitrogen) and two reporter sequence-specific primers. The PCR products were fluorescently labeled by primer extension with 6-arboxyfluorescein (6-FAM) 5'-labeled reporter sequence-specific primer (2 min at 95 C, 20 s at 68 C and 10 min at 72 C) and these products were digested with 5U of HpaI (New England Biolabs) for 2h at 37 C. The fragments were purified using Qiaquick PCR columns (Qiagen), analyzed on an ABI 3130xL genetic analyzer (Applied Biosystems) with peak positions identified by using a set of X-rhodamine (ROX)-labeled MapMarker1000 molecular weight standards (BioVentures). The raw capillary electrophoresis data was processed using Attagraph software (Attagene).
# Chain of Cellular tumor antigen p53 (Homo sapiens) (P04637 whole entry, looked up): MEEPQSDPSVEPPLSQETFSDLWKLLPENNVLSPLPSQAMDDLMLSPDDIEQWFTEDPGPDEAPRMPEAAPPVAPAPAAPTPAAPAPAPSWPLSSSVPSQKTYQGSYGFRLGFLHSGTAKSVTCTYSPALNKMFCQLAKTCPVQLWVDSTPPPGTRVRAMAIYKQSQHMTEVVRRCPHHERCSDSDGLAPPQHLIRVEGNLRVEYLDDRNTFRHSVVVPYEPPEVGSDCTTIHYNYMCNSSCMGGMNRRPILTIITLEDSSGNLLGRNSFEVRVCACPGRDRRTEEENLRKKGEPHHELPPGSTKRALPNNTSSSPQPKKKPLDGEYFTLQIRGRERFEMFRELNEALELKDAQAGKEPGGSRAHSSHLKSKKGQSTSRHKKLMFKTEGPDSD
SMILES,outcome,AC50
C[C@]12CCC(=O)C[C@@H]1CC[C@@H]1[C@@H]2CC[C@]2(C)[C@@H](O)CC[C@@H]12,inactive,51.4 µM (active)
CCOP(=S)(OCC)Oc1nc(Cl)c(Cl)cc1Cl,inactive,
COC(=O)Cc1ccccc1,inactive,
CC(=O)OC(c1ccccc1)C(Cl)(Cl)Cl (stereo not given),inactive,
Cc1ccccc1C(=O)Nc1cccc(OC(C)C)c1,inactive,
CC(=O)c1cc(C(C)(C)C)cc2c1CCC2(C)C,inactive,
CC(C)c1ccc(CO)cc1,inactive,
Nc1ccc(-c2ccc(N)c(Cl)c2)cc1Cl,inactive,
CNC,inactive,
CC(C#N)CCC#N (stereo not given),inactive,
CCOP(=O)(CN(CCO)CCO)OCC,inactive,
CC(=O)C(Cl)C(=O)N(C)C (stereo not given),,178 µM (active)
ClCc1cccnc1,inactive,
COP(=S)(OC)Oc1cc(Cl)c(Cl)cc1Cl,inactive,
OCC(O)CCl (stereo not given),inactive,
Nc1ccc(N=Nc2ccc(-c3ccc(N=Nc4c(S(=O)(=O)O)cc5cc(S(=O)(=O)O)c(N=Nc6ccccc6)c(O)c5c4N)cc3)cc2)c(N)c1,inactive,
C(=NC1CCCCC1)=NC1CCCCC1,inactive,
CCCCCCCCc1ccc(O)cc1,inactive,
Nc1ccc(Cl)cc1C(=O)c1ccccc1,inactive,

SMILES,outcome,AC50
O=C(NCO)NCO,inactive,
O=C(Cl)c1ccc(Cl)cc1,inactive,
C=CC(=O)N(C)C,inactive,
CN(C)N=O,inactive,
COc1cc(-c2ccc(N)c(OC)c2)ccc1N,inactive,
CC(C)(c1ccccc1)c1ccc(O)c(C(C)(C)c2ccccc2)c1,inactive,
O=C(Cc1ccccc1)c1ccccc1,inactive,
CCOC(=O)CP(=O)(OCC)OCC,inactive,
NC(=O)O,inactive,
COP(=S)(OC)Oc1ccc(S(=O)(=O)N(C)C)cc1,inactive,
CCC(=O)C(CC(C)N(C)C)(c1ccccc1)c1ccccc1 (stereo not given),,48.9 µM (active)
C=CC(=O)OCCCCCC(C)C,inactive,
COc1ccc(OC)c(C=O)c1,inactive,
CCC[CH2][Sn]([Cl])([Cl])[Cl],inactive,
CC(C)(C)CC(C)(C)c1ccc(O)cc1,inactive,16 µM (active) and 16.4 µM (active)
CCN(CC)C(=O)Cl,inactive,
Cl/C=C\C[N+]12CN3CN(CN(C3)C1)C2,,173 µM (active)
Nc1cccc2ccccc12,inactive,
NNC(=S)NN,inactive,
